From PubChem BioAssay (NCI)
Compounds without any hit were thinned out: in the full panel of roughly 79,000, 15% have a hit. Calls of active or inactive are those of the source. Rule as the data show it: active = growth inhibition above about 70%; inactive = the rest.

Columns and labels:
[1] = NCI Yeast Anticancer Drug Screen. Data for the rad50 strain (AID 155);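 also: 0% = growth of vehicle-only cultures of the same strain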; settings: S. cerevisiae rad50 strain growth inhibition, stronger effect = higher value
Summary of the method: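 Yeast carrying a defined DNA repair defect were exposed to test compounds, and growth was compared with vehicle-treated controls to give percent inhibition.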

[2] = NCI Yeast Anticancer Drug Screen. Data for the mec2-1 strain (AID 157); settings: S. cerevisiae mec2-1 strain, stronger effect = higher value
Summary of the method: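 Yeast mec2-1 mutant treated with compound. Readout: growth inhibition vs vehicle controls.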

[3] = NCI Yeast Anticancer Drug Screen. Data for the sgs1 mgt1 strain (AID 161);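 also: 0% = growth of cultures given vehicle only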; settings: S. cerevisiae sgs1 mgt1 strain, stronger effect = higher value
Summary of the method: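 Inhibition of yeast growth, normalised to vehicle-treated controls, is reported for a strain bearing genetic alterations in DNA damage repair.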

[4] = NCI Yeast Anticancer Drug Screen. Data for the cln2 rad14 strain (AID 165);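 also: 0% = growth equal to vehicle treated cultures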; settings: S. cerevisiae cln2 rad14 strain, stronger effect = higher value
Summary of the method: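 cln2 rad14 yeast strain; compound exposure; growth inhibition read vs vehicle controls.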

[5] = NCI Yeast Anticancer Drug Screen. Data for the bub3 strain (AID 167); settings: S. cerevisiae bub3 mutant strain, stronger effect = higher value
Summary of the method: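 Compounds were applied to a genetically altered yeast strain carrying a cell-cycle control defect. Growth inhibition was scored against vehicle-treated controls.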

[6] = NCI Yeast Anticancer Drug Screen. Data for the mlh1 rad18 strain (AID 175); settings: S. cerevisiae mlh1 rad18 strain growth inhibition, stronger effect = higher value
Summary of the method: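 Yeast w/ defined DNA-repair lesions; compound exposure; growth vs vehicle controls → % inhibition.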

[7] = at 5.0 µM (retest, dose inferred, filed as 0.5)
[8] = at 50.0 µM (retest, dose inferred, filed as 5.0)

Measured: growth inhibition

CCN(CC)c1ccc(SC#N)cc1
inactive: [1]; [7] 1% | [2]; [7] -39% | [3]; [7] 0% | [3]; at 50.0 µM 58% | [4]; [7] -3% | [5]; [7] 10% | [6]; [7] -3%
active: [1]; [8] 93% | [1]; at 50.0 µM 91.2% | [2]; [8] 94% | [2]; at 50.0 µM 95.1% | [3]; [8] 95% | [4]; [8] 88% | [4]; at 50.0 µM 90.2% | [5]; [8] 96% | [5]; at 50.0 µM 97.5% | [6]; [8] 95% | [6]; at 50.0 µM 93.6%

OCC(O)C(OC1OC(CO)C(O)C(O)C1O)C(O)C(/C=N/Nc1ccc(Br)cc1)=N/Nc1ccc(Br)cc1 (stereo not given)
inactive: [1]; [7] -3% | [2]; [7] -11% | [3]; [7] 2% | [4]; [7] -41% | [5]; [7] 23% | [6]; [7] 13%
active: [1]; [8] 98% | [1]; at 50.0 µM 99.3% | [2]; [8] 98% | [2]; at 50.0 µM 98.5% | [3]; [8] 99% | [3]; at 50.0 µM 98.5% | [4]; [8] 99% | [4]; at 50.0 µM 98.9% | [5]; [8] 99% | [5]; at 50.0 µM 97.9% | [6]; [8] 98% | [6]; at 50.0 µM 98.5%

CC12CCCC1C1CC=C3CC(OC=O)CCC3(C)C1CC2 (stereo not given)
inactive: [1]; [7] 1% | [1]; [8] 4% | [1]; at 50.0 µM 13.4% | [2]; [7] 10% | [2]; [8] 3% | [2]; at 50.0 µM 1.5% | [3]; [7] 0% | [3]; [8] 25% | [3]; at 50.0 µM 40.9% | [4]; [7] -37% | [4]; [8] -5% | [4]; at 50.0 µM 38.8% | [5]; [7] -8% | [5]; [8] 44% | [5]; at 50.0 µM -13.4% | [6]; [7] -1% | [6]; [8] -2% | [6]; at 50.0 µM -12.3%

Oc1c(Cl)c2ccccc2c2ccccc12
inactive: [1]; [7] -2% | [1]; [8] 59% | [2]; [7] 56% | [2]; [8] 48% | [3]; [7] 1% | [3]; [8] 23% | [4]; [7] -1% | [4]; [8] 24% | [5]; [7] 37% | [6]; [7] 8% | [6]; [8] 44%
active: [1]; at 50.0 µM 98.6% | [2]; at 50.0 µM 99.2% | [3]; at 50.0 µM 99% | [4]; at 50.0 µM 98.5% | [5]; [8] 76% | [5]; at 50.0 µM 93.5% | [6]; at 50.0 µM 98.7%

COC1/C=C/OC2(C)Oc3c(C)c(O)c4c(c3C2=O)C(=O)C=C(NC(=O)/C(C)=C\C=C\C(C)C(OC=O)C(C)C(O)C(C)C(OC(C)=O)C1C)C4=O (stereo not given)
inactive: [1]; [7] -15% | [1]; [8] -4% | [1]; at 50.0 µM 47% | [2]; [7] 1% | [2]; [8] 3% | [2]; at 50.0 µM 53.5% | [3]; [7] -12% | [3]; [8] 29% | [3]; at 50.0 µM 52.5% | [4]; [7] -5% | [4]; [8] 3% | [5]; [7] -8% | [5]; [8] 5% | [5]; at 50.0 µM 49.6% | [6]; [7] 11% | [6]; [8] 27% | [6]; at 50.0 µM 55.7%
active: [4]; at 50.0 µM 79%

Cc1ccc2nc(-[n+]3cc4ccccc4cc3C)ccc2c1
active: [1]; [8] 99% | [1]; at 50.0 µM 89% | [2]; [8] 100% | [2]; at 50.0 µM 87.6% | [3]; [8] 99% | [3]; at 50.0 µM 89.3% | [4]; [8] 83% | [5]; [8] 100% | [5]; at 50.0 µM 87.7% | [6]; [8] 98% | [6]; at 50.0 µM 87.3%
inactive: [1]; [7] 9% | [2]; [7] 1% | [3]; [7] 3% | [4]; [7] -1% | [4]; at 50.0 µM 17.2% | [5]; [7] 1% | [6]; [7] 5%

O=C1C=C(Br)C(=O)C(Br)=C1
active: [1]; [8] 99% | [1]; at 50.0 µM 93.8% | [2]; [8] 99% | [2]; at 50.0 µM 99.6% | [3]; [8] 98% | [3]; at 50.0 µM 99.3% | [4]; [8] 86% | [5]; [8] 99% | [5]; at 50.0 µM 94.2% | [6]; [8] 99% | [6]; at 50.0 µM 97.5%
inactive: [1]; [7] 25% | [2]; [7] 21% | [3]; [7] 13% | [4]; [7] 28% | [4]; at 50.0 µM 25.7% | [5]; [7] 31% | [6]; [7] 40%

Cc1c(C)c2cc3c(=O)ccoc3c(C)c2oc1=O
active: [1]; [8] 76%
inactive: [1]; [7] 32% | [1]; at 50.0 µM 48.1% | [2]; [7] 1% | [2]; [8] 38% | [2]; at 50.0 µM 19.6% | [3]; [7] -11% | [3]; [8] 21% | [3]; at 50.0 µM 30.5% | [4]; [7] 8% | [4]; [8] 45% | [4]; at 50.0 µM 42% | [5]; [7] -1% | [5]; [8] 52% | [5]; at 50.0 µM 30.4% | [6]; [7] -11% | [6]; [8] 68% | [6]; at 50.0 µM 69.6%

O=C1C=CC(=O)N1C1CCCCC1
active: [1]; [7] 93% | [1]; [8] 99% | [1]; at 50.0 µM 99.6% | [2]; [8] 100% | [2]; at 50.0 µM 99.7% | [3]; [7] 95% | [3]; [8] 99% | [3]; at 50.0 µM 99.5% | [4]; [8] 99% | [4]; at 50.0 µM 99.8% | [5]; [7] 90% | [5]; [8] 99% | [5]; at 50.0 µM 99.7% | [6]; [7] 98% | [6]; [8] 99% | [6]; at 50.0 µM 99.6%
inactive: [2]; [7] 60% | [4]; [7] 30%

Nc1nccc(NCCCCCCNc2ccnc(N)n2)n1
inactive: [1]; [7] 16% | [1]; [8] 41% | [1]; at 50.0 µM 43.2% | [2]; [7] 13% | [2]; [8] 19% | [2]; at 50.0 µM 41.6% | [3]; [7] 8% | [3]; [8] 36% | [4]; [7] 17% | [4]; [8] 21% | [4]; at 50.0 µM 52% | [5]; [7] 9% | [5]; [8] 33% | [5]; at 50.0 µM 48% | [6]; [7] 17% | [6]; [8] 60% | [6]; at 50.0 µM 57.2%
active: [3]; at 50.0 µM 80%
